The source of these data is the OligoGym collection.
Also: reference of the scale not given here.

The target of the first assay is CRIPAK. As to the kind of experiment: pooled miR-30 sensor sort-seq; sequence = guide strand. Conditions: shRNA.
Regarding TAGAATGTACGGTAACAGCGTC, the sensor-assay potency score (higher = more potent) was -0.204.

Sequence ATGTACGGTAACAGCGTCTGAC displayed a sensor-assay potency score (higher = more potent) of -0.866.

Take TACGGTAACAGCGTCTGACTCG: the sensor-assay potency score (higher = more potent) was -0.0922.

AACAGCGTCTGACTCGGCCGGC returned a sensor-assay potency score (higher = more potent) of -0.602.

TACAGAACCACCATGCCAGGGC yielded a sensor-assay potency score (higher = more potent) of 0.653.

In turn, TAACAGCGTCTGACTCGGCCGG displayed a sensor-assay potency score (higher = more potent) of -0.738.

On to TCCACATGGGCACATGAGCAGG, for which the sensor-assay potency score (higher = more potent) is -2.25.

ACCTACAGAACCACCATGCCAG gave a sensor-assay potency score (higher = more potent) of -1.69.

Take TCGACATGTGTGAGCAGGCGGG: the sensor-assay potency score (higher = more potent) is -1.62.

TTAAAAAGCCACCATGAGTAGA had a sensor-assay potency score (higher = more potent) of -1.01.

Take TATAAAAGGGATCCTTGACATA: the sensor-assay potency score (higher = more potent) was -1.08.

With ACCATGAGTAGAATGTACGGTA, the sensor-assay potency score (higher = more potent) is -1.4.

Another assay addresses CROT. The description is as above. Conditions: shRNA.
Regarding TTCATAGCAACAACCAGGGTGT, the sensor-assay potency score (higher = more potent) worked out at 0.163.

In turn, TTGTAACATCTTTTGCTGCCGC displayed a sensor-assay potency score (higher = more potent) of -0.495.

TGATGGTATACGAACATCCAGA had a sensor-assay potency score (higher = more potent) of -1.05.

Turning to TTCTAATTGAGTCCCTTCCTTT, the sensor-assay potency score (higher = more potent) was -0.88.

Regarding TAGAGGAGTATTTCCAACTTTA, the sensor-assay potency score (higher = more potent) is -0.214.

As for TAGCATTCGGAATTGATTCATA, the sensor-assay potency score (higher = more potent) was -0.712.

In turn, TATATCTCGTACCTTCTCTGAA yielded a sensor-assay potency score (higher = more potent) of -0.557.

As to TTCAAGTGAAGGAACAGGCAGT, the sensor-assay potency score (higher = more potent) was 0.589.

Sequence TTGTCTGAGAAGCTCTGGCGGG came in with a sensor-assay potency score (higher = more potent) of -0.935.

Consider TATACCAGTAAACTACTCTGAA, for which the sensor-assay potency score (higher = more potent) was determined as 0.286.

Sequence TTTCATAGCAACAACCAGGGTG came in with a sensor-assay potency score (higher = more potent) of 0.143.

TTTTCTTATATTCTTCTTGATT yielded a sensor-assay potency score (higher = more potent) of -1.35.
